# Sampled rows, rich in hits. Any-hit rate of the full collection: about 3.3%.
# SMARCA2 act = increases SMARCA2 function in MMTV reporter cells. MG213 cells, MMTV-luciferase reporter, dexamethasone, overnight. activation, % at 9.1 µM. hit rate 1% among 370,000; in the data active = activation above about 7.8%;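 also: 0% = vehicle wells and 100% = reference activator wells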
# Gli-Sufu block = Gli-Sufu pathway antagonism | Sufu-KO-LIGHT fibroblasts, Gli luciferase reporter luminescence | inhibition, % at 5 µM | hit rate 0.74% among 340,000;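 active = inhibition above about 55%, limit read from the data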;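 also: 0% = DMSO-treated cells and 100% = wells with medium but no cells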
# 697 NFkB inh = inhibitors of the PMA/ionomycin-induced NF-kB reporter in 697 B cells; hit rate 0.33% among 330,000; 697 B-cell NF-kB luciferase reporter, 16 h; inhibition, % at 4 µM; AID 435022; in the data active = inhibition above about 35%
# Jurkat NFkB inh = inhibitors of the PMA/ionomycin-induced NF-kB reporter in Jurkat cells | PMA/ionomycin-induced NF-kB luciferase reporter, luminescence | inhibition, % at 4 µM | hit rate 0.53% among 330,000; in the data active = inhibition above about 50%
# esBAF inh = SWI/SNF esBAF complex inhibition; mouse ES cells, Bmi1-luciferase knock-in reporter, 24 h; 100% = twice the neutral-well signal; reporter increase, % at 12.5 µM; hit rate 2% among 350,000; AID 602393; in the data active = activation above about 40%;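 also: 0% = median of the plate's neutral control wells and 100% = double that signal; a rise in the Bmi1 reporter signal indicates esBAF inhibition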
# An asterisk follows results filed as active; ? = inconclusive; . = no result shown.
SMILES,SMARCA2 act,Gli-Sufu block,697 NFkB inh,Jurkat NFkB inh,esBAF inh
C#CCN1C(=O)S/C(=C\c2ccc(-c3ccc(C(=O)O)cc3C)o2)C1=O,8,-67,.,.,86*
CO[C@@H]1CC[C@H]2CCN(C)C(=O)CCCN(C)C(=O)c3cccc(C#N)c3OC[C@H]1O2,.,.,.,.,-6
C=CC[n+]1ccc(/C=C2\C=Cc3cc(C)ccc3N2CC)c2ccccc21,.,88*,.,.,-58
O=C(Nc1ccc2nc3n(c(=O)c2c1)CCCC3)c1cccc(F)c1,2,-7,-15,-24,45*
O=C(Cc1cccs1)Nc1nc2ccccc2s1,4,13,-55,-55,49*
C/C(=N\Nc1ccccn1)c1ccc(N2CCOCC2)cc1,0,-56,-41,-74,.
Oc1ccc(N=Cc2ccc(OCc3ccccc3)cc2)cc1,3,-2,-23,-61,48*
Oc1nc(Nc2ccccc2)sc1/C=C1\C=Nc2ccccc21,5,-10,-57,-51,61*
CC(C)c1ccc(Nc2ncccc2C(=O)O)cc1,7,-86,-158,-42,60*
CCOC(=O)N1CCN(C(=O)CCCn2c(=S)[nH]c3ccsc3c2=O)CC1,0,-36,18,-10,.
COc1cc(NS(=O)(=O)c2ccc(NC(=S)NC(=O)c3sc4ccccc4c3Cl)cc2)ncn1,11*,-2,.,.,.
C[C@H]1CN([C@@H](C)CO)C(=O)c2cc(Br)cnc2O[C@@H]1CN(C)C(=O)Nc1ccc(F)cc1,.,.,.,.,3
CSc1ccc(CNc2ccc(C)cc2)cc1,4,-23,-16,-47,55*
O=C(Nc1ccc2nc(C3CC3)n(Cc3ccc(F)cc3)c(=O)c2c1)c1ccco1,-2,-17,-11,-17,16
O=C(Cc1ccccc1)Nc1ccc(NC(=O)c2ccco2)nc1,7,-71,-41,-69,46*
COc1cccc(S(=O)(=O)N(C)C[C@@H]2OCc3ccccc3-c3ccccc3C(=O)N([C@H](C)CO)C[C@@H]2C)c1,.,.,.,.,7
C=CCSc1nc(N)c2c(C)c(C)sc2n1,3,-20,-46,-17,46*
C[C@@H]1CN([C@@H](C)CO)C(=O)c2cc(N(C)C)ccc2O[C@@H](C)CCCCO[C@@H]1CN(C)C(=O)CCCN(C)C,.,.,.,.,4
O=C(O)CCC(=O)OCc1c(-c2ccccc2)ncc2ccccc12,1,-1,19,10,1
CO[C@@H]1CN(C)C(=O)c2cc(NC(=O)C3CCC3)ccc2OC[C@@H](C)N(C(=O)c2ccccc2)C[C@H]1C,.,.,.,.,0
c1ccc(Nc2nc3ccccc3n3nnnc23)cc1,5,-47,-66,-55,75*
O=C(Nc1ccccc1F)NC1CC1,-2,15,1,4,?
C/C(=N\Nc1ccccn1)c1ccc2c(c1)OCO2,0,-49,-56,-45,61*
COc1ccc(-c2cc(-c3ccc(C)cc3)n[nH]2)c(O)c1,0,-7,-184,-84,?
Cc1cc(C)c2nc(Nc3nc(-c4ccccc4)cc(=O)[nH]3)nc(C)c2c1,-1,-17,5,3,.
SMILES,SMARCA2 act,Gli-Sufu block,697 NFkB inh,Jurkat NFkB inh,esBAF inh
CC(C)NC(=O)N(C)C[C@@H]1Oc2ccc(NC(=O)Nc3ccc4c(c3)OCO4)cc2CC(=O)N([C@H](C)CO)C[C@H]1C,.,.,.,.,6
C[C@@H]1CN([C@H](C)CO)C(=O)c2cccc(NC(=O)c3cnccn3)c2O[C@H]1CN(C)C(=O)Nc1ccccc1,.,.,.,.,2
C[C@H](CO)N1C[C@H](C)[C@H](CN(C)C(=O)Nc2ccc3c(c2)OCO3)Oc2c(NC(=O)c3ccncc3)cccc2C1=O,.,.,.,.,20
O=C(C[C@H]1C[C@@H]2c3cc(NC(=O)C4CCOCC4)ccc3O[C@@H]2[C@@H](CO)O1)NCc1ccccc1F,.,.,.,.,-1
CN(C)CC(=O)Nc1ccc2c(c1)[C@H]1C[C@@H](CC(=O)NCC3CC3)O[C@@H](CO)[C@H]1O2,.,.,.,.,1
COc1ccc(NC(=O)N[C@H]2CC[C@@H](CCNC(=O)Cc3ccncc3)O[C@@H]2CO)cc1,.,.,.,.,0
COc1ccc(NC(=O)C2CCCO2)cc1 (stereo not given),-1,-6,-9,-27,2
CCC(=O)Nc1nc2ccc3nc(C)sc3c2s1,6,-61,-77,-52,46*
O=C(O)c1ccccc1-c1ccccc1C(=O)Nc1ccc2c(c1)CCC2,1,1,0,-9,-1
CC(=O)NCCNc1nc2cc(-c3ccsc3)sc2c(=O)n1C,-7,.,.,.,0

# Assay outcomes (PubChem BioAssay)
